Source: PubChem (several laboratories)
PostGolgi ctrl – growth of the yeast control strain, post-Golgi counter-screen. efflux-deficient yeast background strain, growth absorbance A615, 16 h. 98,000 tested, 5% active. inhibition, % at 10 µM. AID 738
Cav3 T inh – inhibitors of human Cav3.2 T-type calcium channel. B-score at 10 µM. Cav3.2-expressing cells, Fluo-4 calcium fluorescence FDSS; hits give low values. O95180. 100,000 tested, 4% active;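 active = single-dose well whose peak fluorescence ratio is a statistical outlier from its plate by either plate-standardised score or position-corrected B-score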
TNAP act mid DEA – activators of human TNAP at intermediate phosphate acceptor. P05186. purified TNAP, CDP-star luminescence, 100 mM DEA, 30 min; hits give high values; scale: 0 levamisole-inhibited, 1 vehicle-only enzyme. activation factor at 20 µM. 64,000 tested, under 10 active. AID 813;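 active = activation factor of at least 2 at 20 µM, relative to controls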
Smad3 inh – blocks human Smad3 binding to FoxH1 peptide; 88,000 tested, 0.29% active; P84022; inhibition, % at 25 µM; TR-FRET Smad3/Dy647-FoxH1 peptide binding, europium anti-His; AID 630;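 active = compounds that reduce the energy-transfer binding signal between the protein and its labelled peptide by more than half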;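 note: 0% = Smad3 plus labelled peptide maximal FRET and 100% = peptide-only background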
hDAT+cocaine – modulates human dopamine transporter uptake under cocaine; LLC-PK1 hDAT cells, [14C]-dopamine uptake with cocaine IC80; actives deviate in either direction; B-score at 10 µM; 110,000 tested, 1.3% active; AID 449768;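 active = Z score or B-score, a plate-position-corrected score, falls beyond the plate's 99.7% confidence bounds, in either direction; inactive = both scores lie inside the 99.7% bounds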;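 note: scored against the spread of the other compound wells on the same plate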
Target sequence (Q01959 whole entry, looked up): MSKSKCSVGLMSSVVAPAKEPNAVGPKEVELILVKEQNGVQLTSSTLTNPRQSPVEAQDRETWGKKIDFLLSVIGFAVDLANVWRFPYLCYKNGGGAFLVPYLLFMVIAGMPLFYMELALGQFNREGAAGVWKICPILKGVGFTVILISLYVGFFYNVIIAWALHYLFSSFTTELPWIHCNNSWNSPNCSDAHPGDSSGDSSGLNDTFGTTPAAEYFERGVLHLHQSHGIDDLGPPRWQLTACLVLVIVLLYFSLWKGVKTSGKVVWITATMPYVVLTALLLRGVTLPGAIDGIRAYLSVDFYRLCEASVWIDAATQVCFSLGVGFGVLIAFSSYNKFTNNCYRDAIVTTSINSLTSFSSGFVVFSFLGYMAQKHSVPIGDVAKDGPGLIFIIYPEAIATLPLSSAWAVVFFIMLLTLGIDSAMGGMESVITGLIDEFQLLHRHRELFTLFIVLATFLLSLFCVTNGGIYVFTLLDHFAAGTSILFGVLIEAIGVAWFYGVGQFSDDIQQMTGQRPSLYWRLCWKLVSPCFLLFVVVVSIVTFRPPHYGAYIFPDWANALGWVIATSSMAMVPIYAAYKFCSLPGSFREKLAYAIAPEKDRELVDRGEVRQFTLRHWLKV
PostGolgi yeast – growth inhibition of a yeast mutant, post-Golgi transport screen; post-Golgi transport phenotypic cell assay; inhibition, % at 10 µM; 98,000 tested, 0.9% active; AID 739;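 note: yeast cells grown in 1536-well plates; yeast grown about 18 h at 30C before absorbance read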
Starred values were filed as active, the others as inactive; . = no result shown. Compounds with a hit are over-represented: about 8.7% of the library has one in this group of screens. Cut-off read from the data, not from the text of the source, unless noted: active = inhibition above about 30%; inactive = the rest.

SMILES	PostGolgi ctrl	Cav3 T inh	TNAP act mid DEA	Smad3 inh	hDAT+cocaine	PostGolgi yeast
Cc1c(C(=O)N2CC3(CC(c4cccc(NC(=O)[C@H]5CCC(=O)N5)c4)=NO3)C[C@@H]2C(N)=O)cc([N+](=O)[O-])cc1[N+](=O)[O-] (stereo not given in full)	.	-0.48	.	.	-1.2	.
Cc1cc(N2CCC(C)CC2)nc(SCC(=O)c2ccccc2)n1	.	-4.7*	.	10	-0.99	.
Cn1c(=O)c2c(nc(NC3CCCCC3)n2CC(=O)C23CC4CC(CC(C4)C2)C3)n(C)c1=O	10	-5.8*	1	.	-0.49	0
Cc1ccc(C)c(Cn2nnc3c(=O)[nH]c(C4CCCN(C(=O)C5CCC5)C4)nc32)c1 (stereo not given)	3	-0.83	0.9	-7	1.9	6
CSc1nsc(SCC(=O)Nc2ccc3c(c2)OCCO3)n1	2	.	0.9	-10	0.44	0
O=C(CSc1nnc(COc2cccc3cccnc23)o1)N1CCN(C(=O)c2ccco2)CC1	.	0.014	.	2	0.38	.
O=C(c1ccc(S(=O)(=O)N2CCCC2)cc1)N1CCN(Cc2ccc3c(c2)OCO3)CC1	9	3.9*	0.9	8	0.44	4
Cc1ccc(-c2nc3sc4c(N)ncnc4c3c3c2CCCC3)cc1	6	-0.91	.	.	-4.9*	-1
Cc1scc(C(=O)N2CCN(S(C)(=O)=O)CC2)c1-c1ccccc1	8	0.12	1	3	-0.55	-11
Cc1csc(NC(=O)CSc2nnc(-c3ccoc3C)n2CCc2ccccc2)n1	15	-3.8	0.9	7	0.67	12
CC(NC(=O)C(c1ccccc1)c1ccccc1)C(=O)O (stereo not given)	14	0.63	0.9	10	-0.65	-1
c1cnc2ccc(C(c3nnnn3C3CCCCC3)N3CCCCC3)cc2c1 (stereo not given)	.	-4.7*	.	0	0.029	.
O=C(CCN1C(=O)c2ccccc2C1=O)N1CCN(C2c3ccccc3-c3ccccc32)CC1	53*	-4.2	.	.	0.24	-1
O=C(CCc1ccccc1)NNC(=S)NC(=O)c1ccc(Cl)cc1	26	-3.7*	.	.	-0.022	12
CC(C)C[C@H](NC(=O)OC(C)(C)C)c1nnc(SCc2cccc(F)c2)o1	3	-3.4*	0.9	-2	0.83	-12
COc1ccc(NC2=CC(=O)CC(c3ccc(C)cc3)C2)c(OC)c1 (stereo not given)	.	-1.7	.	.	-0.71	.
COc1ccc(NS(=O)(=O)c2ccc3c(c2)n(C)c(=O)n3C)cc1	-10	-3.8*	.	.	0.85	18
CCCCN1C(=O)/C(=C2\SC(N3CCCCC3)=NC2=O)c2ccccc21	40*	-2.2	0.8	11	-0.041	0
Cn1c(CCN2CCCCC2)nc2cc([N+](=O)[O-])ccc21	-1	-0.14	.	.	0.68	-12
Cc1ccc(-c2nnc(N3CCN(c4ccccn4)CC3)c3ccccc23)cc1	57*	.	0.9	-3	0.76	0
Cn1c(=O)c2c(nc(CN3CCOCC3)n2CCCc2ccccc2)n(C)c1=O	.	0.24	.	5	0.61	.
CC1CCCC(C)N1C(=O)Nc1cccc(Cl)c1 (stereo not given)	6	0.17	0.9	3	0.021	3
Cc1ccc(-c2csc(N/N=C/c3ccco3)n2)cc1	34*	-1.2	.	.	-0.099	-14
Cc1cc(C)nc(N2CCCC(C(=O)Nc3cc(F)ccc3C)C2)n1 (stereo not given)	30*	.	0.9	4	.	3
CCOc1ccc(S(=O)(=O)NCc2ccncc2)cc1	4	-0.03	.	-6	-2.7*	6
SMILES	PostGolgi ctrl	Cav3 T inh	TNAP act mid DEA	Smad3 inh	hDAT+cocaine	PostGolgi yeast
CCN1CCN(CCCNC(=O)C2c3ccccc3C(=O)N(C)C2c2ccc(OC)cc2)CC1 (stereo not given)	5	-5.6*	0.9	-6	-1.4	-12
COc1ccc(CC(=O)N2N=C(C)CC2(O)c2cccnc2)cc1 (stereo not given)	3	-0.18	.	.	0.34	13
O=C1c2c(O)cc(O)cc2O[C@@]12c1c(cc(O)c3c1O[C@H](c1ccc(O)cc1)[C@@H](O)C3)O[C@@H]2c1ccc(O)cc1	.	0.0065	.	.	2.2*	.
Cn1c(=O)c(C(=O)Nc2ncccc2O)c(O)c2ccccc21	3	0.17	1	-4	2.2*	-1
CCOC(=O)c1[nH]c(C)c(C(=O)NCCc2ccc(OC)cc2)c1C	0	-0.52	1	3	0.55	5
O=C1N=C(N2CCOCC2)S/C1=C1\C(=O)N(Cc2ccccc2)c2ccc(Br)cc21	.	.	0.8	-4	.	.
COc1ccccc1OCC(=O)Nc1oc(-c2ccccc2)c(-c2ccccc2)c1C#N	20	-6.9*	0.8	7	-0.015	-3
Cc1ccc(SCCNC(=S)Nc2ccc(C)c(C)c2)cc1	16	-4.4*	.	1	0.3	2
FC(F)(F)c1nc2ccccc2n2c(-c3ccc(Cl)cc3)nnc12	1	.	.	.	-0.32	-7
CSc1oc(-c2ccco2)nc1S(=O)(=O)c1ccccc1	-1	1.1	0.9	14	-1.5	7
CC(C)c1nnc(NC(=O)CCC(=O)N2CCN(C3CCCCC3)CC2)s1	1	0.98	0.9	12	0.02	3
O=C(NCC1CCCO1)c1ccccc1NC(=O)c1cccc2ccccc12 (stereo not given)	3	0.38	.	.	2.6	-7
O=C(Cn1c(C(=O)N2CCN(C3CCCCC3)CC2)cc2sccc21)c1ccccc1	31*	-0.23	1	-9	1.2	5
Cc1cc(NC(=O)c2cccc3ccccc23)cc(C)c1OCC(=O)N1CCOCC1	-6	-1.2	.	-4	1.8	-8
CCN(CC)c1ccc(C2N(C(=O)N3CCOCC3)CCN2S(=O)(=O)c2ccc(C)cc2)cc1 (stereo not given)	0	-4.1*	.	4	0.0068	6
Cc1cccc(N2CCN(C(=O)C(NS(=O)(=O)c3cccs3)c3ccccc3)CC2)c1C (stereo not given)	40*	-2.7	.	9	0.55	-4
CCCCn1nnnc1SCC(=O)Nc1ccc(C)cc1	-2	0.084	0.9	-5	-1	-4
Cc1cccc(Nc2nc(-c3cccs3)cs2)n1	.	-0.4	.	12	1.7	.
COc1ccc(-c2nc(NC(=O)Cn3ccc(C(F)(F)F)n3)sc2C)cc1	20	-7.6*	.	8	1.3	-8
CCOC(=O)c1cnn(-c2ccccn2)c1N	18	0.77	0.9	2	0.0024	-1
COC1CCCCC1Nc1cccc(SC)c1 (stereo not given)	35*	0.084	0.8	18	1.2	-6
CCOC(=O)/C=C(\C)Sc1cc(=O)oc2ccccc12	33*	-0.097	0.9	10	2	8
CCOC(=O)Cn1c(=O)sc2ccccc21	0	-0.033	0.8	-8	0.044	4
